Tests used:
[1] = target: Protein kinase C gamma type (Homo sapiens) (UniProt P05129); details: at 1 µM;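 further: each value is an averaged percent inhibition of the enzyme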
[2] = target: T1, Protein kinase C iota type (Homo sapiens) (UniProt P41743); details: at 0.1 µM
T1 sequence (whole entry): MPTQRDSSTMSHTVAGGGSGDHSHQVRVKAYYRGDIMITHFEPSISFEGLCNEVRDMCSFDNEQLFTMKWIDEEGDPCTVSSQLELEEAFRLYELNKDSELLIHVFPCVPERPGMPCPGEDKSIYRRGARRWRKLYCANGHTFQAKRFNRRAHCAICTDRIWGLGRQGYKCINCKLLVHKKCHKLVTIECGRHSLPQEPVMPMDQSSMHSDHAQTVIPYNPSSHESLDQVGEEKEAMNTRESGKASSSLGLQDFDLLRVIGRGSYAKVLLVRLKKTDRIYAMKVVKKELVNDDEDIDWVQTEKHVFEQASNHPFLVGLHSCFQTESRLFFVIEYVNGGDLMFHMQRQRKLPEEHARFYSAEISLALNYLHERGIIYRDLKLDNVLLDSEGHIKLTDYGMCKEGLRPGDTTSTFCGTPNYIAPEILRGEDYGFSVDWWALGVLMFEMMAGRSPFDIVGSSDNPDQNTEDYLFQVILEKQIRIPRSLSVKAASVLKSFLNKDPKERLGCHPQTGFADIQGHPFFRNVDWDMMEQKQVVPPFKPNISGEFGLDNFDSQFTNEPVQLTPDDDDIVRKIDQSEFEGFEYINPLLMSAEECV

[3] = target: T1, Protein kinase C iota type (Homo sapiens); details: at 1 µM
[4] = target: Protein kinase C theta type (Homo sapiens) (UniProt Q04759); details: at 0.1 µM
Sequence of Protein kinase C theta type (Homo sapiens) (Q04759 whole entry, looked up): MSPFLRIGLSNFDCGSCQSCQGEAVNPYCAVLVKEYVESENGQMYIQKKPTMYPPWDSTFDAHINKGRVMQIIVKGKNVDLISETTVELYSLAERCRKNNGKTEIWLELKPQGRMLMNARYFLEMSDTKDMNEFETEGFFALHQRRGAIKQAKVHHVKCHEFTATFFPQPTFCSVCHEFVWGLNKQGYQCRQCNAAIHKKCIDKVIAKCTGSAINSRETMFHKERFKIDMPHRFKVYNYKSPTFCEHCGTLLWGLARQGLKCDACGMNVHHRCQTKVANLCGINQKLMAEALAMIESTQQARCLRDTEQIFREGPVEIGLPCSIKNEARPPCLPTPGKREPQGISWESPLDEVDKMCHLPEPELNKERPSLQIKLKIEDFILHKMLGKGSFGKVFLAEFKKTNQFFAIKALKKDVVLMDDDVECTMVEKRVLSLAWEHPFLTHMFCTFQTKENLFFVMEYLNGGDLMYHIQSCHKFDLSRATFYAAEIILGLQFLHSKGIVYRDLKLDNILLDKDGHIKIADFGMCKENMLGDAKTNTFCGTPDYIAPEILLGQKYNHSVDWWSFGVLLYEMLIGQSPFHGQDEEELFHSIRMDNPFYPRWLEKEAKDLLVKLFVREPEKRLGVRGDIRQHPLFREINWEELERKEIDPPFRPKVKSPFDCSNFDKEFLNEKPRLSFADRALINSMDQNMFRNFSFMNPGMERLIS

[5] = target: Protein kinase C theta type (Homo sapiens) (UniProt Q04759); details: at 1 µM
[6] = target: Protein kinase C beta type (Homo sapiens) (UniProt P05771); details: at 0.1 µM
Sequence of Protein kinase C beta type (Homo sapiens) (P05771 2-671 limits assumed): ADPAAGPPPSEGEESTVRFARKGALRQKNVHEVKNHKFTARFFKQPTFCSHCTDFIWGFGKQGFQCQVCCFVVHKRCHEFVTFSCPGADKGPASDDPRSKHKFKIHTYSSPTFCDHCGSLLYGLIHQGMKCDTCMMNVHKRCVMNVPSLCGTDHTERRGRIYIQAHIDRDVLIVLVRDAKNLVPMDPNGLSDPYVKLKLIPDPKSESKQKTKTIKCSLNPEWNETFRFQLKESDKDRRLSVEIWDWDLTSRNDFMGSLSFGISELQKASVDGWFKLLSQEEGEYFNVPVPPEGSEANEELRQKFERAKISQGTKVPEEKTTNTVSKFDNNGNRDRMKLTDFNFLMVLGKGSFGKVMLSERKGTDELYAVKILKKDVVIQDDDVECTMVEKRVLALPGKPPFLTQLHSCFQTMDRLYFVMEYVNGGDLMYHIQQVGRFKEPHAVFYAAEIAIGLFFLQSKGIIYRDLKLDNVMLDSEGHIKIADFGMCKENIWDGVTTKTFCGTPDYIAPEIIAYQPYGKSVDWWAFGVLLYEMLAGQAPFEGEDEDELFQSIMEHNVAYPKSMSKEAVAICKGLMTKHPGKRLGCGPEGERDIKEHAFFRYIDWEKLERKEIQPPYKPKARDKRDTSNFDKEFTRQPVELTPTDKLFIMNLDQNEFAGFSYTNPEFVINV

[7] = target: Protein kinase C beta type (Homo sapiens) (UniProt P05771); details: at 1 µM
[8] = target: T2, Serine/threonine-protein kinase D1 (Homo sapiens) (UniProt Q15139); details: at 0.1 µM
T2 sequence (whole entry): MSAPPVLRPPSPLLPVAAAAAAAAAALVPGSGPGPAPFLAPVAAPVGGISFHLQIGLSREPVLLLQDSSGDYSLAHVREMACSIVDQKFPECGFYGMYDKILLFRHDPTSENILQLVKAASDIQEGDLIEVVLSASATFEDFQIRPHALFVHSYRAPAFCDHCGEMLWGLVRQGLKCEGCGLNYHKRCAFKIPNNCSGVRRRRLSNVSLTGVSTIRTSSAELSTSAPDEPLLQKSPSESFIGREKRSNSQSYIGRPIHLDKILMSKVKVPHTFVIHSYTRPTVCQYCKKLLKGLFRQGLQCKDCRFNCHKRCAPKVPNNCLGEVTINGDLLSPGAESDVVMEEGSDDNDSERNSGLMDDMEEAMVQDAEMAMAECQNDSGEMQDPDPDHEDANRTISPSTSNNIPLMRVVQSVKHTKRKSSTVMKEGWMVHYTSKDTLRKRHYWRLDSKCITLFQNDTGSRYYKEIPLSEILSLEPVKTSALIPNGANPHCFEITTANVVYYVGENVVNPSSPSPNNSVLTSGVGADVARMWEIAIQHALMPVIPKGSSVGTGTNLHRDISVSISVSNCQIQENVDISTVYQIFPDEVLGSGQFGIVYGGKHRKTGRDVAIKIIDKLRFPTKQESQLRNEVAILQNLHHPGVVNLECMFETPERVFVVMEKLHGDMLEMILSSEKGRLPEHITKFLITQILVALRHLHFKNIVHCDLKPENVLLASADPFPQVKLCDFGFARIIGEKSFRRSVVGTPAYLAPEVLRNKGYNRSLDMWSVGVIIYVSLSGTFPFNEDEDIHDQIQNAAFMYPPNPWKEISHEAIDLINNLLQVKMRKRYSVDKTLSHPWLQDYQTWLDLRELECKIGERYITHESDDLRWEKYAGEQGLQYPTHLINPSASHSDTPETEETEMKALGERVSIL

[9] = target: T2, Serine/threonine-protein kinase D1 (Homo sapiens); details: at 1 µM
[10] = target: T3, Serine/threonine-protein kinase D2 (Homo sapiens) (UniProt Q9BZL6); details: at 0.1 µM
T3 sequence (whole entry): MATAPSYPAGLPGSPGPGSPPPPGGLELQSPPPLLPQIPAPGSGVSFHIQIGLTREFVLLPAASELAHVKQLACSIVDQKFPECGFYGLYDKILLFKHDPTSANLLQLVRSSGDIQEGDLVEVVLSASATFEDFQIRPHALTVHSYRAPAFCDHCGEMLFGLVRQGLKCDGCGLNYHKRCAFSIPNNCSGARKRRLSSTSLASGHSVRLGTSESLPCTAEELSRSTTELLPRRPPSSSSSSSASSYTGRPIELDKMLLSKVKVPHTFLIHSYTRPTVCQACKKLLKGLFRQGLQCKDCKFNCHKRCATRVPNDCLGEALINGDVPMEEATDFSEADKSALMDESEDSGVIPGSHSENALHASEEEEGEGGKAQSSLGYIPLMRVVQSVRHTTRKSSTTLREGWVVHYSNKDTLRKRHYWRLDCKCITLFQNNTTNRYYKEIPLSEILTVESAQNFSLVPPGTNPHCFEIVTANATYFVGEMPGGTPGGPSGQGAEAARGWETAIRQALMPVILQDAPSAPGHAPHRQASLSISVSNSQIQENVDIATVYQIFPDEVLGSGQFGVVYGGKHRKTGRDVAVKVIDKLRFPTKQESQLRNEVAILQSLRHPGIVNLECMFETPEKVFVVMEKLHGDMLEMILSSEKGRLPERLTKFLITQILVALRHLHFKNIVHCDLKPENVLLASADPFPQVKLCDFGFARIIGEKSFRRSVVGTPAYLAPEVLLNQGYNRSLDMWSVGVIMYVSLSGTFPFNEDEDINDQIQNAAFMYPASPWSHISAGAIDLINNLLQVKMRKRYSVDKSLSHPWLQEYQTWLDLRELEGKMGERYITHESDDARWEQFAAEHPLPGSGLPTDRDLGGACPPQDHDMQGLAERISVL

[11] = target: T3, Serine/threonine-protein kinase D2 (Homo sapiens); details: at 1 µM
[12] = target: T4, Serine/threonine-protein kinase D3 (Homo sapiens) (UniProt O94806); details: at 0.1 µM
T4 sequence (whole entry): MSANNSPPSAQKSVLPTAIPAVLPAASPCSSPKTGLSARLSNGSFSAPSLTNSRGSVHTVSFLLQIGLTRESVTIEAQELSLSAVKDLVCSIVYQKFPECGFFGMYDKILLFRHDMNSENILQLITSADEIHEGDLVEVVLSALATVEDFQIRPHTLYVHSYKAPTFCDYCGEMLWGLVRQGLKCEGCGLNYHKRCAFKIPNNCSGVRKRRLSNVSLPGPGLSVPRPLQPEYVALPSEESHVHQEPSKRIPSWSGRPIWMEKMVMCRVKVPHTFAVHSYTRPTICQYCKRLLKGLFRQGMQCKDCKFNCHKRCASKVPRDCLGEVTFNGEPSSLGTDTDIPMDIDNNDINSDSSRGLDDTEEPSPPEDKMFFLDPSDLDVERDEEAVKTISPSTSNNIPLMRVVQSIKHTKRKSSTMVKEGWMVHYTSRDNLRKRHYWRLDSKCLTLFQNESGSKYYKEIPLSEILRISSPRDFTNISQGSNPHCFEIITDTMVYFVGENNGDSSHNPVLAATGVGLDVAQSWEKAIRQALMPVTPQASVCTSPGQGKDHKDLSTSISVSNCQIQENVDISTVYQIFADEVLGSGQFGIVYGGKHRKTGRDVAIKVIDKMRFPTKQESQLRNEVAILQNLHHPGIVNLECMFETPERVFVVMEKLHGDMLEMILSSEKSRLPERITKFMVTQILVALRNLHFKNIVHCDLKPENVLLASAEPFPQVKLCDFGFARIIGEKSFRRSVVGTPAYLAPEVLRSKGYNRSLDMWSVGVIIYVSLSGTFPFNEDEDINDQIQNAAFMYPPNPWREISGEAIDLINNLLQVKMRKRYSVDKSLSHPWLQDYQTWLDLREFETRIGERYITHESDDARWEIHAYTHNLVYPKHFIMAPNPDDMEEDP

[13] = target: T4, Serine/threonine-protein kinase D3 (Homo sapiens); details: at 1 µM
[14] = target: T5, cGMP-dependent protein kinase 1 (Homo sapiens) (UniProt Q13976); details: at 0.1 µM
T5 sequence (whole entry): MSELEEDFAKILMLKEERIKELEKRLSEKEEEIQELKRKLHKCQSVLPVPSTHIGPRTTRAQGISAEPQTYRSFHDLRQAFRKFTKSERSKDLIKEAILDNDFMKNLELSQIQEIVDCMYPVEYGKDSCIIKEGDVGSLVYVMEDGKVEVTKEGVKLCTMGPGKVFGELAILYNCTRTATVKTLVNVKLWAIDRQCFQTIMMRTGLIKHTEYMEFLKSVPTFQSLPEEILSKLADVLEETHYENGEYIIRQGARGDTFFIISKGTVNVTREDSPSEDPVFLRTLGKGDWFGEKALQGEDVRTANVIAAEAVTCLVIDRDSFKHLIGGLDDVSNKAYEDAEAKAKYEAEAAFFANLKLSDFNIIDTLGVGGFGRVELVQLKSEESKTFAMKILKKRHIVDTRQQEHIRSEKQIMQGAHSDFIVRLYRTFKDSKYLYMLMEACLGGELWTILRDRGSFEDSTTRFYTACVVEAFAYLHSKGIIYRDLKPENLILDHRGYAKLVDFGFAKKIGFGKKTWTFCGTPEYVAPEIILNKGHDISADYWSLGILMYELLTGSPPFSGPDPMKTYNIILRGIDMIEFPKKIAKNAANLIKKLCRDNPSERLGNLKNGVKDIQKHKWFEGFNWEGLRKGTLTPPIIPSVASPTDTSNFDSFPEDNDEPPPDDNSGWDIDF

[15] = target: T5, cGMP-dependent protein kinase 1 (Homo sapiens); details: at 1 µM
[16] = target: T6, cGMP-dependent protein kinase 2 (Homo sapiens) (UniProt Q13237); details: at 0.1 µM
T6 sequence (whole entry): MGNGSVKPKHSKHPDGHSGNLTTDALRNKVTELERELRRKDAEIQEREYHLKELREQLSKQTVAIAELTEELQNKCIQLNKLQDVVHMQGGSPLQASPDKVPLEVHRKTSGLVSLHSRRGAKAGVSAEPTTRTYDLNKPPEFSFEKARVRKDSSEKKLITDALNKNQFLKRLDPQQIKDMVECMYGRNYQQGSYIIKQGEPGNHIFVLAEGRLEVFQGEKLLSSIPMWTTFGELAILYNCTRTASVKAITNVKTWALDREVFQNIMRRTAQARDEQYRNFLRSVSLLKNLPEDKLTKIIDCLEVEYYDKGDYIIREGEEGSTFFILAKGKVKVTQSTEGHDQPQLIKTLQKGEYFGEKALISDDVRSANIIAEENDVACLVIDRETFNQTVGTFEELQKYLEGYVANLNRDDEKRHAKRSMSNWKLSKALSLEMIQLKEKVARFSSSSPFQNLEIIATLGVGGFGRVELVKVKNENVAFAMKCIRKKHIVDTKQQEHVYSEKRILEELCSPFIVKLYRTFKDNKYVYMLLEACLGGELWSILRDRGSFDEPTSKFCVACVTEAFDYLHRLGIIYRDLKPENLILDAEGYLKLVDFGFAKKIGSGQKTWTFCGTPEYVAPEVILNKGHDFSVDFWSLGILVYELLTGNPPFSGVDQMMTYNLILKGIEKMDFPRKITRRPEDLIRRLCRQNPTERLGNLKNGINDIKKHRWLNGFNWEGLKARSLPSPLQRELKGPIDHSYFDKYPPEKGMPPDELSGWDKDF

[17] = target: T6, cGMP-dependent protein kinase 2 (Homo sapiens); details: at 1 µM
[18] = target: T7, cAMP-dependent protein kinase catalytic subunit PRKX (Homo sapiens) (UniProt P51817); details: at 0.1 µM
T7 sequence (whole entry): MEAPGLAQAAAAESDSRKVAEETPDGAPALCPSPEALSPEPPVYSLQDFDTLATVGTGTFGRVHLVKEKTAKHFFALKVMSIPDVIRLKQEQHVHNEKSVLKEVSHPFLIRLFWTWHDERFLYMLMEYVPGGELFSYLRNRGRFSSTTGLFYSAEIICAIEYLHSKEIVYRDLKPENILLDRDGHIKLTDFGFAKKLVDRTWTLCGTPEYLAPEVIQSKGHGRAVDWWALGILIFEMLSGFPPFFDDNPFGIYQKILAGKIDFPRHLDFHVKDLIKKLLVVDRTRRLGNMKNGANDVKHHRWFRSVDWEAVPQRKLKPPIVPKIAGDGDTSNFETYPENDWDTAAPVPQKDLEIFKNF

[19] = target: T7, cAMP-dependent protein kinase catalytic subunit PRKX (Homo sapiens); details: at 1 µM
[20] = target: Rho-associated protein kinase 1 (Homo sapiens) (UniProt Q13464); details: at 0.1 µM;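 further: values are mean percent inhibition of ROCK1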
Sequence of Rho-associated protein kinase 1 (Homo sapiens) (Q13464 2-1354 limits assumed): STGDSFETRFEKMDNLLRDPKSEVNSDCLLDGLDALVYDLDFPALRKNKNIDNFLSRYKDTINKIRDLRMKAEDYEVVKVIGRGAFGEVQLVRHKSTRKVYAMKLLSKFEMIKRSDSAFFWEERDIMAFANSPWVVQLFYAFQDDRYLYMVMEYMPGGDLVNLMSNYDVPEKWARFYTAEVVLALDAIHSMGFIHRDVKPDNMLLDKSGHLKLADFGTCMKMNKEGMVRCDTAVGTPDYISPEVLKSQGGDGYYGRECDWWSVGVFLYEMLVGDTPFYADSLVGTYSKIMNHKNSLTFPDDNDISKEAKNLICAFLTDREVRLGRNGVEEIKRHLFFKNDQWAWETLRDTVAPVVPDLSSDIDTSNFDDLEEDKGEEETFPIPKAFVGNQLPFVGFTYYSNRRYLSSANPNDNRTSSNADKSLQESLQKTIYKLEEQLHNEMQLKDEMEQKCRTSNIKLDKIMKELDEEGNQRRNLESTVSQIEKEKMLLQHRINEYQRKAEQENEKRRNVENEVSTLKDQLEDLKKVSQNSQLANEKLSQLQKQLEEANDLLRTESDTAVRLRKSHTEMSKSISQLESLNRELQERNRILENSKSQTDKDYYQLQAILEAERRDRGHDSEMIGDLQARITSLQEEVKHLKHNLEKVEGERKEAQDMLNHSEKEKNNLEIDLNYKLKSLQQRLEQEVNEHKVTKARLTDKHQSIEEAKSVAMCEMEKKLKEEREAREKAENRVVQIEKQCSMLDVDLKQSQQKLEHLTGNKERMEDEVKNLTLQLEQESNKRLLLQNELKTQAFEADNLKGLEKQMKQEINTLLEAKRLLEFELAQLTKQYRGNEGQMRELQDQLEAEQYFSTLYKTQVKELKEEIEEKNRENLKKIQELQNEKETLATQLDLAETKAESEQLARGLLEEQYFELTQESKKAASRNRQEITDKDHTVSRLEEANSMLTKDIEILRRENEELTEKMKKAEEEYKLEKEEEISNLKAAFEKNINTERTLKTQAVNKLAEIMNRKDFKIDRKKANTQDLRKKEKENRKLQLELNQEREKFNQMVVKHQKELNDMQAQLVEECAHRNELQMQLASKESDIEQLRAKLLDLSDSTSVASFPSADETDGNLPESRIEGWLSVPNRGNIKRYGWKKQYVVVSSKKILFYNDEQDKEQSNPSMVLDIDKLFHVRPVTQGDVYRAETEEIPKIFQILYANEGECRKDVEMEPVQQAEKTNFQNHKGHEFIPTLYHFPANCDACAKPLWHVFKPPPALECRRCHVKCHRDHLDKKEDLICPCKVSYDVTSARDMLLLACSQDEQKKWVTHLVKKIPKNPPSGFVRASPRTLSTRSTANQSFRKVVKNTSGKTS

Structure (SMILES) | inhibition [1] [%] | inhibition [2] [%] | inhibition [3] [%] | inhibition [4] [%] | inhibition [5] [%] | inhibition [6] [%] | inhibition [7] [%] | inhibition [8] [%] | inhibition [9] [%] | inhibition [10] [%] | inhibition [11] [%] | inhibition [12] [%] | inhibition [13] [%] | inhibition [14] [%] | inhibition [15] [%] | inhibition [16] [%] | inhibition [17] [%] | inhibition [18] [%] | inhibition [19] [%] | inhibition [20] [%]
COC(=O)Nc1nc2cc(Oc3ccc(NC(=O)Nc4ccccc4)cc3)ccc2[nH]1 | 4.89 | -0.48 | -0.69 | 1.38 | 2.87 | 0.28 | 0.72 | 2.86 | 3.15 | 2.3 | 2.45 | 2.48 | 2.79 | 0.72 | 2.97 | 1.5 | 1.55 | 2.09 | 3.93 | 2.24
COc1c(C(N)=O)cc(-c2ccc(Cl)cc2)cc1-c1ccc(S(N)(=O)=O)cc1 | 4.7 | 1 | 0.99 | 2.35 | 3.92 | 1.11 | 3.56 | 4.74 | 5.66 | 3.83 | 1.99 | 4.57 | 4.42 | 4.35 | 9.49 | 3.98 | 8.49 | 1.69 | 3.72 | 2.98
O=C(O[C@H]1CN[C@H](C#Cc2cc3ncnc(Nc4ccc(OCc5cccc(F)c5)c(Cl)c4)c3s2)C1)N1CCOCC1 | 5.45 | 1.77 | 0.9 | 3.84 | 5.14 | 2.11 | 1.21 | 4.61 | 6.86 | 6.18 | 6.01 | 6.55 | 6.45 | 3.08 | 7.14 | 3.07 | 4.91 | 3.17 | 6.34 | 0.81
CS(=O)(=O)CCNCc1ccoc1-c1ccc2ncnc(Nc3ccc(OCc4ccccc4)cc3)c2c1 | 0.87 | 0.27 | -1.03 | -0.2 | 0.08 | -0.23 | 0.72 | 1.6 | 2.33 | 1.46 | 1.7 | 0.9 | 1.39 | -0.04 | 0.54 | -0.54 | -1.25 | 0.33 | -0.34 | -1.21

Source: ChEMBL document CHEMBL1961873, “Compounds: GSK PKIS; Assays: Nanosyn kinase panel” (2012)
